Screens deposited in PubChem by National Center for Advancing Translational Sciences (NCATS).
An excerpt weighted towards active compounds, which were near 2.1% of everything screened.
Abeta yeast res = qHTS for compounds that reverse cellular toxicity of Amyloid beta (A-beta) peptide in yeast: Primary Screen. 0.063% of 410,000 active. Potency, µM (top dose mostly 46.1 µM), most hits filed as activators. yeast expressing A-beta42, growth rescue, OD600, 48 h; response scale: 0% DMSO, 100% iron-clioquinol control. AID 1347071, 2019; note: nearly all actives have a fitted effect of over 55% in size
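Yeast growth medium received pinned compounds, then yeast cells expressing toxic A-beta were added; plates incubated at 30 C for 48 hr. Growth read as absorbance at 600 nm, normalized to DMSO and equimolar FeCl3 plus clioquinol controls.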
FUS yeast rescue = qHTS for Suppressors of FUS Proteinopathy: Primary screen using FUS-linked yeast assay | S. cerevisiae FUS-expressing, growth rescue, OD600, 24 h | Potency, µM (series often up to 76.6 µM), usual class: activators | 0.24% of 390,000 active | AID 1347120, 2019; note: nearly all actives have a fitted effect of over 55% in size
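FUS-expressing yeast, raffinose-pregrown, induced in 2% galactose minimal medium at OD 0.005; compounds in a dilution series, 24hr at 30C. Growth restoration read as absorbance at 600 nm. CP55940 positive control, DMSO negative.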
TDP-43 yeast inh = qHTS of TDP-43 Inhibitors. TDP-43 expressing yeast growth rescue, BacTiter-Glo, 24 h. Potency, µM (titrated, usually from 46.1 µM), most hits filed as activators. 1.8% of 410,000 active; note: nearly all actives have a fitted effect of over 50% in size
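Yeast expressing TDP-43 (pregrown in raffinose, seeded at OD600=0.02 in galactose medium) exposed to compounds 24 hr at 30 deg C. Growth read by BacTiter-Glo luminescence; rescue of toxicity appears as increased signal.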
aSyn yeast inh = qHTS of alpha-syn Inhibitors. Yeast expressing alpha-synuclein, growth rescue, BacTiter-Glo, 24 h. Potency, µM (doses to about 46.1 µM), usual class: activators. 0.14% of 370,000 active; note: nearly all actives have a fitted effect of over 65% in size
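Readout is rescue of growth in alpha-synuclein-expressing yeast, so inhibitors of toxicity appear as activators. Growth after 24 hr at 30 deg C in galactose medium is quantified by luminescence.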
Each line names hits and unclear results; the compound was inactive in the other large screens. Calls come from the whole dose curve; as a rule, active = well fitted curve in the direction sought with a large enough effect; inconclusive = small, poorly fitted or top-dose-only effect, or another doubt; inactive = no such curve, though single readings can be large; an effect the other way counts as inactive or inconclusive.

O=[N+]([O-])c1ccc(C=NNC(=S)Nc2ccc(F)cc2)cc1	none
Cc1cccc(N2CCN(C(=O)c3oc(=O)c4ccccc4c3-c3ccccc3)CC2C)c1 (stereo unspecified)	FUS yeast rescue inconclusive, TDP-43 yeast inh 12.6µM (no result: aSyn yeast inh)
O=C(O)C1C2CCC(CC2)C1C(=O)N1CCN(Cc2ccc(F)cc2)CC1 (stereo unspecified)	TDP-43 yeast inh 20µM
O=C(NCc1nc2ccccc2[nH]1)C1=C[C@H](C2CCCCC2)C[C@H](OCCCCO)O1	none
Cc1[nH]c2ccccc2c1C(=O)CCl	TDP-43 yeast inh 15.8µM
Cc1ccc(C)c(OCc2nnc(NC(=O)c3ccc4c(c3)OCO4)s2)c1	none
CCN1C(=O)C(CC(=O)Nc2ccc(F)cc2)N(Cc2ccco2)C1=S (stereo unspecified)	none
Cc1c(Cl)cccc1NC(=S)Nc1ccccn1	none
O=C(O)c1ccc(NCc2cccc(Br)c2)cc1	TDP-43 yeast inh 11µM, aSyn yeast inh inconclusive
COc1ccc(-c2csc3ncnc(N4CCN(c5cccc(Cl)c5)CC4)c23)cc1	none (no result: FUS yeast rescue)
CC1CN(c2nc(N(C)c3ccccc3)nc(N)c2[N+](=O)[O-])CC(C)O1 (stereo unspecified)	none
Cc1onc(-c2ccccc2)c1-c1nnc(COC(=O)c2ccc(O)cc2)o1	none
Cc1cccc(OCc2nc(C#N)c(NCc3ccccc3Cl)o2)c1	TDP-43 yeast inh 28µM (no result: aSyn yeast inh)
O=C1c2sc3nc4ccccc4n3c2C(=O)N1c1ccccc1Cl	TDP-43 yeast inh 11µM
COc1ccc(/C=C2\SC(=S)N(CCC(=O)NCCCn3ccnc3)C2=O)cc1	none
COc1ccc(OCC(O)CNc2ccc(Br)cc2)cc1 (stereo unspecified)	TDP-43 yeast inh 11µM
CCOC(=O)c1ccc2nc(NC(=O)C(C)C)sc2c1	Abeta yeast res inconclusive, TDP-43 yeast inh 10µM
COc1cccc(NC(=O)c2csc3c2CCCCC3)c1	TDP-43 yeast inh 13µM (no result: aSyn yeast inh)
COc1ccccc1CC(=O)Nc1sc2c(c1C(N)=O)CCCC2	none
CCCNc1nc(Nc2ccc(C)cc2)nc(N2CCCC2)n1	TDP-43 yeast inh 11µM
Cc1ccc(-c2nc3ccccc3c(=O)n2O)cc1	aSyn yeast inh 20µM
Cc1cc(F)ccc1S(=O)(=O)Nc1ccccc1C(=O)N1CCCC1	aSyn yeast inh 4.47µM
O=C(Cn1nc(-c2ccco2)ccc1=O)Nc1cc(Cl)ccc1Cl	TDP-43 yeast inh 12.6µM
COc1ccc(Cl)cc1NC(=O)COC(=O)C1CCCCC1	Abeta yeast res inconclusive, TDP-43 yeast inh 12.6µM
Clc1cccc(NCc2nnc(SCc3ccccc3Cl)o2)c1	TDP-43 yeast inh 13µM, aSyn yeast inh 20µM (no result: FUS yeast rescue)
Cc1c(NC(=O)CSc2nc3ccccc3[nH]2)c(=O)n(-c2ccccc2)n1C	none
O=C(c1ccc(F)cc1)c1ccc(CN2C(=O)c3ccccc3C2=O)o1	TDP-43 yeast inh 12.6µM
CCc1ccc(C2NC(=S)NC3=C2C(=O)N(c2ccccc2OC)C(c2ccc(CC)cc2)N3)cc1 (stereo unspecified)	FUS yeast rescue inconclusive
Cc1ccccc1Cn1nnc(-c2ccc3c(c2)OCO3)n1	none
O=[N+]([O-])c1ccc(-c2ccc(/C=N/O)o2)cc1	TDP-43 yeast inh inconclusive
COc1ccc(NC(=O)c2cc(-c3ccc(F)cc3OC)n[nH]2)c(OC)c1	none
Cn1ncc2c(N3CCN(c4ccccc4F)CC3)ncnc21	TDP-43 yeast inh 13µM
CCNc1nc(NCC)nc(N(C#N)CCOc2ccccc2)n1	none
C/C(=N\NC(=O)C1CCCN(S(=O)(=O)c2ccccc2)C1)c1cccnc1 (stereo unspecified)	none
O=C(COC(=O)/C=C/c1ccccc1)Nc1cccnc1Cl	none
N#CCSc1nnc(Cc2cccs2)n1C1CCCCC1	TDP-43 yeast inh inconclusive
O=C(Nc1cccc(-c2cn3c(n2)SCC3)c1)c1ccc2ccccc2n1	none
O=C(CSc1nccc(=O)[nH]1)N1c2ccccc2CCc2ccccc21	none
CC1(C)N=C(SCC(=O)Nc2ccccc2)C(c2ccc(Cl)cc2)=N1	TDP-43 yeast inh 18µM
Oc1ccccc1-c1cc(-c2ccco2)[nH]n1	none
CCCNc1nc(Nc2ccc(C)c(Cl)c2)c2cnn(C)c2n1	TDP-43 yeast inh inconclusive
CCOC(=O)[C@H]1[C@H]2COc3ccc(Br)cc3[C@@H]2N2C(=O)CN(Cc3ccccc3)C(=O)[C@@]12C	none
Cc1ccc(NP(=O)(c2ccc(N(C)C)cc2NC(=O)c2cccs2)N2CCOCC2)cc1Cl (stereo unspecified)	FUS yeast rescue 3.98µM
COc1ccccc1C(=O)OCc1c(-c2ccccc2)ncc2ccccc12	FUS yeast rescue inconclusive, TDP-43 yeast inh 25.1µM
COc1ccc(Nc2oc(COc3ccc(C)cc3)nc2C#N)cc1	TDP-43 yeast inh 22µM (no result: aSyn yeast inh)
CCOC(=O)Cn1c(=O)n(Cc2ccco2)c(=O)c2ccc(C(=O)NC3CCCC3)cc21	aSyn yeast inh 0.56µM
CC(C)(C)OC(=O)C[C@H]1C/C=C\C[C@@H](CC(=O)N(CCO)Cc2ccccc2)C(=O)N[C@H](Cc2c[nH]c3ccccc23)COC1=O	FUS yeast rescue 20µM
O=C(Nc1ccc(F)cc1)c1ccc(CSc2ccc(Cl)cc2)o1	Abeta yeast res inconclusive
CN(c1ccccc1)c1cc(Br)nc(Br)c1	TDP-43 yeast inh 14.1µM
CC1CCN(CCCNS(=O)(=O)c2cc(Br)cc3c2N(C(=O)C2CC2)CC3)CC1	none
COc1ccc(Cc2nn3c(Cn4nnc5ccccc54)nnc3s2)cc1	TDP-43 yeast inh inconclusive
O=C(Nc1ccc(Br)cc1)C1CC(c2c(F)cccc2Cl)=NO1 (stereo unspecified)	TDP-43 yeast inh 11µM
O=C1/C(=C/c2ccccc2O)SC(=S)N1Cc1cccnc1	TDP-43 yeast inh 12.6µM
Cc1ccc(C2CC(c3ccccc3)=NN2c2ccc(S(N)(=O)=O)cc2)cc1 (stereo unspecified)	FUS yeast rescue inconclusive, TDP-43 yeast inh inconclusive
Cc1nc(NC(=O)C2CC2)sc1C(=O)Nc1ccc(Br)cc1	none
O=C(Nc1nc(-c2ccccn2)cs1)c1cc2ccccc2o1	TDP-43 yeast inh inconclusive, aSyn yeast inh inconclusive
CCOC(=O)C1=CN(Cc2cccc(F)c2)S(=O)(=O)NC1c1ccc(F)c(Cl)c1 (stereo unspecified)	none
CCOC(=O)[C@@H]1[C@H]2COc3ccc(Br)cc3[C@H]2N2C(=O)N(c3ccc(C)cc3)C(=O)[C@]12C	FUS yeast rescue 22.4µM
CCCCNC(=O)O/N=C(\N)CS(=O)(=O)C(C)(C)C	none
O=S(=O)(Nc1ccc(C(O)(C(F)(F)F)C(F)(F)F)cc1)c1cccs1	none (no result: Abeta yeast res, TDP-43 yeast inh, aSyn yeast inh)
CCOc1cccc(C(=O)NC(=S)Nc2cccc(C)c2)c1	Abeta yeast res inconclusive, TDP-43 yeast inh 35.5µM
Cc1c(C=O)c2ccccn2c1C(=O)c1ccccc1	TDP-43 yeast inh inconclusive, aSyn yeast inh 18µM
CCOc1ccc(C(=O)CC(NCc2cccs2)C(=O)O)cc1 (stereo unspecified)	aSyn yeast inh 11µM
